Measured values taken from article PMC12136788.
The full ranking holds about 24,000 sequences; the median of “enrichment r” is about 0.99, and the highest 2% start at about 3.7. Only a sample is shown.

T1: UNK ZnF1-3 (human, UniProt Q9C0B0 31-174)
T1 sequence: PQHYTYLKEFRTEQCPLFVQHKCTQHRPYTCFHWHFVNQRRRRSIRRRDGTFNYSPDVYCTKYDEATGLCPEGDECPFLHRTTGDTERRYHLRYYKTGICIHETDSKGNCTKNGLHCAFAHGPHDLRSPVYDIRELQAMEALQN

B1: 44041996_44042116_73_3pUTR_ENSMUSG00000034342_ENSMUST00000037644|mouse|control|control (ssRNA)
RNA: GGGAGUUCUACAGUCCGACGAUCUCGGCCGCGAGCGAGGGAAUGGAGCCGGGCGAGAAGGAGGGGCCUCUCCGGCAACCACCGCCGGCGCUCGCAGCCCAGGGAGUGAGAGGGAGGCGCCCGCCCUGAGGCGCGCCCCUGCGCCAACAGAGGAUUGAGCAUCA
B2: chr19:16212804:16212805:+_ENSG00000167460_ENST00000300933|hu_mus|hu_hu_hu_mus_False|78_78 (ssRNA)
RNA: GGGAGUUCUACAGUCCGACGAUCAACAAUUCUGGAGUGAAGGAAAGAUGUAACAUGCAAUUAAUUAAAAGCUCAGUCAGAAGGCACAUGGGCAACAAUGAUCACCCCAGCAUUCUCGCUUGGAAUGCUUAAAGACAAUCUGUUCAACAGAGGAUUGAGCAUCA
B3: chr14:54894545:54894546:-_ENSG00000100528_ENST00000216416|hu_mus|FALSE|FALSE (ssRNA)
RNA: GGGAGUUCUACAGUCCGACGAUCCUUCAUUGGUGGCGUUUUGCAUGCACUUAACUGGACCGAUUCUUCUGUGUUGUUCUAAGAGCUCACCAGAACAUAGAUCAUGCCGUAUAGGUAGUAAAAAAACGCUAGAAGGUAAAAAGCCAACAGAGGAUUGAGCAUCA
B4: chr12:96259795:96259796:+_ENSG00000139343_ENST00000266735|hu_mus|motif|central (ssRNA)
RNA: GGGAGUUCUACAGUCCGACGAUCGAGGACAUUAUUACACCUUAUUAGAACUUCGCCCAGAUGUCCAGACAGCGCCCCAUCGGUGUACUCUUCUGUAUUUGCAAGCUGCAUGUUCAUGUAGCCAUCCACGGAGACCAGGUAGCCCAACAGAGGAUUGAGCAUCA
B5: chr11:106117246:106117247:-_ENSMUSG00000020706_ENSMUST00000021048|mus_mus|motif|central (ssRNA)
RNA: GGGAGUUCUACAGUCCGACGAUCGCAGGCCUUACAAGUUAAAAGUAGAGGCUAGGAAGUAGAGUGCAAUAACUCGUAUCCGGAACGCUAGGAAGCAUCAACCAGAAGUUCUAUAUCUCUUCACAAAACUAGUGACCUCCAGUACAACAGAGGAUUGAGCAUCA
B6: chr7:20150648:20150649:-_ENSMUSG00000044709_ENSMUST00000117222|mus_mus|FALSE|FALSE (ssRNA)
RNA: GGGAGUUCUACAGUCCGACGAUCCUUGAAAGAAUAGGAAAUUAUGUCACUACAUCGAAGCAAGGCCUCGGCCUGUACACCUAUGGGAGUCUGCAGUUGGGAAACGUAGAAGUUGGCCACAUCCAGGUCUGUGGCUCCAAACUGCAACAGAGGAUUGAGCAUCA
B7: chr7:7679991:7679992:-_ENSG00000106399_ENST00000396682|hu_hu|hu_hu_hu_mus_False|18_58 (ssRNA)
RNA: GGGAGUUCUACAGUCCGACGAUCUGGGAUGAAUCUUUUCCAGCUUCCCCACGAAGCACACGGGCCGGUCGAUAUACUGAGCUAGCAUGCUGGCGUUGACGCGCGCUUUGGGGAGCUCCAUCAUGUCCUCCAUGAUUCUGCCGCCAACAGAGGAUUGAGCAUCA
B8: chrX:20248820:20248821:+_ENSMUSG00000001924_ENSMUST00000001989|mus_mus|mus_mus_mus_hu_True|48_58 (ssRNA)
RNA: GGGAGUUCUACAGUCCGACGAUCGGCGAAGUCCGUCACCACAAAGUCAGGUUCUGCCAGUGAGGCCACCAAGGAUUUAAAACUAAUCUUUUUCGGUACUUUGACCUGACUGACGAUGCCUCCACGGAUGUAGUCGGAGAAGUUCAACAGAGGAUUGAGCAUCA
B9: chr9:95013113:95013114:-_ENSG00000196305_ENST00000443024|hu_hu|hu_hu_hu_mus_False|78_78 (ssRNA)
RNA: GGGAGUUCUACAGUCCGACGAUCCUCAGUCAGAAAGGGCGUGUAAGGGGCCAUCAGUCUGCAAAGAGAAAGCAGGACACUGAACAGUGUCUCCAGAGCCAUGACACAGUCUUCCACCCCACUCUCACCCUUUAACCUCCUCCUCAACAGAGGAUUGAGCAUCA
B10: chr16:45382771:45382772:-_ENSMUSG00000022661_ENSMUST00000163230|mus_mus|mus_mus_mus_hu_True|48_88 (ssRNA)
RNA: GGGAGUUCUACAGUCCGACGAUCCUGGGUCAUGUUAUAAGACAAAUGGAUAGGGAGGGCAUGCUUCUCAAAAAAUGUGAGCUAUUGACUAAGACUAACAAUAUUUAUCUAGCUAUAAAAAUAAGUUAAAUGAAUAAGUUAAGACAACAGAGGAUUGAGCAUCA
B11: chrX:148369326:148369327:+_ENSMUSG00000025261_ENSMUST00000112622|mus_hu|FALSE|FALSE (ssRNA)
RNA: GGGAGUUCUACAGUCCGACGAUCCUUGUCUCGCAUUGAAUCAUUAGCUGUGCACAUCAACACAUUCCAAGCACAAAUUAAGAAAUGCAAACAGAACAAAAAAAUAUAUAUAUAUAUAAUUUUUUCCCCUAUCCAAAGGUUUCACAACAGAGGAUUGAGCAUCA
B12: 52112337_52131274_754_3pUTR_ENSMUSG00000022637_ENSMUST00000114471|mouse|control|control (ssRNA)
RNA: GGGAGUUCUACAGUCCGACGAUCAUCAAUGGUUGACUUCAGAGCCAUUGCUUCCAGGCCAGAGCUGAUCUGAUGGACCUCAUGCAGGCACUGUCUGAAGACUUUCCAUGGUACAAUAGUUUUGUCUCCAAAAAACUUCCUCCACAACAGAGGAUUGAGCAUCA
B13: chr18:56819859:56819860:+_ENSG00000166562_ENST00000588875|hu_mus|FALSE|FALSE (ssRNA)
RNA: GGGAGUUCUACAGUCCGACGAUCAACCUUGAUUACUCUGUGAACUAUCGGAAUGUCUCUUCCUUCAACCUUAAAAACAACUAUUUCACCAGCUCUGAUGGGGUCCUCCCGGAAAUUCGUGAGGAACAGCAGAUCUCCUCUGUGCAACAGAGGAUUGAGCAUCA
B14: 224577001_224577121_2655_3pUTR_ENSG00000162923_ENST00000295024|human|control|control (ssRNA)
RNA: GGGAGUUCUACAGUCCGACGAUCCGGGCAAGGCUAGAAUCCAUGAACCAAGCUGCAAAGAUCUCAAGCUAAAUAAGGCGGAAAGAUUUGGAGAAACAAAAGAAGGAAAUUCUUUCCUAUCCAAUGUAUACUCUUCAGACUAAUCAACAGAGGAUUGAGCAUCA
B15: chr2:62099399:62099400:-_ENSG00000115484_ENST00000544079|hu_hu|FALSE|FALSE (ssRNA)
RNA: GGGAGUUCUACAGUCCGACGAUCGUAGGAUUCCAUACCACUCAGUGUUCGUGAAUAUUCAGUUAAUCGUAGGGCCAACUCUAUUUCUGGAGCACCACCUCCUGCAAUAAGAGCCCUCUUCUUCACUAAACAACGAAUAACACACAACAGAGGAUUGAGCAUCA
B16: chr13:30086970:30086971:-_ENSG00000139514_ENST00000380752|hu_mus|FALSE|FALSE (ssRNA)
RNA: GGGAGUUCUACAGUCCGACGAUCAGGCCCUGUGUAGGCUGGGGAAGUGUGCUACCACUAGGCUACACGCCUGUCCAGCCCCACUAACUCUUCCAUUCUCAAGAAUCUUCCAAAGCAGAGGAAAGACAGGGCCAUCAGUCUACCCAACAGAGGAUUGAGCAUCA
B17: 101904251_101904371_108_5pUTR_ENSMUSG00000058655_ENSMUST00000169681|mouse|control|control (ssRNA)
RNA: GGGAGUUCUACAGUCCGACGAUCGGAGAGAGAACGCAAAGGACCCGGAUGAGGCAGUCACGUGAUUAUAGCGGGCGCGACGGGCUUGGAGACGUGAAACCAGGAGGGGGCGGGGAGCCGAGGACGGAGGCAGAAGGCGGGGCGCAACAGAGGAUUGAGCAUCA
B18: 125499526_125499646_756_3pUTR_ENSMUSG00000091337_ENSMUST00000164756|mouse|control|control (ssRNA)
RNA: GGGAGUUCUACAGUCCGACGAUCCUGUGAGACCAAAGAGGAACGAUUUGGUCUUUUUCUCCUCGCGAUUCUCAGGUUUAACACUCCUCCUUCCUCGAUUCUCCUUUUCCACAAUGCAUGGUCAUUCACUGUCCCGUCUUCUAUCAACAGAGGAUUGAGCAUCA
B19: 19967392_19969057_911_3pUTR_ENSMUSG00000002428_ENSMUST00000002502|mouse|control|control (ssRNA)
RNA: GGGAGUUCUACAGUCCGACGAUCUCCCAGAAUGGUGGUAGUUCUUUACUGUUCUCUCGUGCGAUCAUCCAAGCUAGAGCUUGUUUUUGGUGUGGAAGCAACGGUGUUUCAAUAGCCUCAGCUGGUUCCAUUUCAACAGUUCUACAACAGAGGAUUGAGCAUCA
B20: chrX:21990627:21990628:+_ENSG00000102172_ENST00000404933|hu_hu|FALSE|FALSE (ssRNA)
RNA: GGGAGUUCUACAGUCCGACGAUCCACCCGCCCAGUACUGUCCUGACUCAAUUCUUUCAUUCUUUCCUCUACUUUGUUCAAAAUACUGUCGAUCUCUUCUUUGCCUUGCGCAUCACCAUCAUAACUCUGAAGGUCCAGCAACACCAACAGAGGAUUGAGCAUCA

Target: T1, UNK ZnF1-3
Assay: nsRBNS (natural sequence RNA bind-n-seq); RBNS binding buffer (assumed for nsRBNS): 25 mM Tris pH 7.5, 150 mM KCl, 3 mM MgCl2, 0.01% Triton X-100, 500 ug/ml BSA, 20 U/ml SUPERase-In, 4 C; UNK is unkempt and MSI1 is Musashi-1; names of the RNAs are library labels; protein concentration not given here; high values mean tight binding

For B1, which binding signal is on record?
The binding signal was 0.497 enrichment R.

How did the binding signal turn out when B2 was run?
Its binding signal is 1.31 enrichment R.

Which binding signal does the source give for B3 here?
Its binding signal is 1.42 enrichment R.

B4 was tested. Which binding signal did it give?
Its binding signal is 0.83 enrichment R.

With B5 as the binder, how does the binding signal read?
Its binding signal is 1.8 enrichment R.

B6 was tested. Which binding signal did it give?
The binding signal was 0.807 enrichment R.

Which binding signal does the source give for B7 here?
Its binding signal is 0.939 enrichment R.

Which binding signal does the source give for B8 here?
The binding signal was 1.04 enrichment R.

B9 was tested. Which binding signal did it give?
The binding signal was 1.44 enrichment R.

How did the binding signal turn out when B10 was run?
The binding signal was 2.26 enrichment R.

For B11, which binding signal is on record?
The binding signal was 0.406 enrichment R.

Which binding signal does the source give for B12 here?
The binding signal was 0.85 enrichment R.

B13 was tested. Which binding signal did it give?
Its binding signal is 0.758 enrichment R.

With B14 as the binder, how does the binding signal read?
The binding signal was 1.48 enrichment R.

How did the binding signal turn out when B15 was run?
The binding signal was 1.13 enrichment R.

Which binding signal does the source give for B16 here?
The binding signal was 1.02 enrichment R.

For B17, which binding signal is on record?
Its binding signal is 3.03 enrichment R.

How did the binding signal turn out when B18 was run?
The binding signal was 0.473 enrichment R.

With B19 as the binder, how does the binding signal read?
Its binding signal is 0.75 enrichment R.

Which binding signal does the source give for B20 here?
Its binding signal is 0.997 enrichment R.
